# Like-named read-outs stand apart in the source and are kept apart here.
# Key:
# Conditions in all cases: read-out: apparent Kd, n = 1
# ERCC2 = test system: ERCC2
# MAP2K5 = test system: MAP2K5
# MAP4K4 = test system: MAP4K4
# MAPK9 = test system: MAPK9
# PRKAG2 = test system: PRKAG2
# PRKCA = test system: PRKCA
# PRKX = test system: PRKX
# RPS6KA3 = test system: RPS6KA3
# [1] = compound concentrations:100 nM and 1000 nM (sheet 'Lestaurtinib' of Supplementary Table 1),run:Lestaurtinib_02381_R1,Plate:MR004
# [2] = compound concentrations:100 nM and 1000 nM (sheet 'Lestaurtinib' of Supplementary Table 1),run:Lestaurtinib_02381_R2,Plate:MR004
# [3] = compound concentrations:100 nM and 1000 nM (sheet 'Lestaurtinib' of Supplementary Table 1),run:Lestaurtinib_02473_R2,Plate:MR010
# [4] = compound concentrations:100 nM and 1000 nM (sheet 'Lestaurtinib' of Supplementary Table 1),run:Lestaurtinib_02566_R1,Plate:MR014
# [5] = compound concentrations:100 nM and 1000 nM (sheet 'Lestaurtinib' of Supplementary Table 1),run:Lestaurtinib_02724_R3,Plate:MR021
# [6] = compound concentrations:100 nM and 1000 nM (sheet 'Lestaurtinib' of Supplementary Table 1),run:Lestaurtinib_02438_R2,Plate:MR008
# [7] = compound concentrations:100 nM and 1000 nM (sheet 'Lestaurtinib' of Supplementary Table 1),run:Lestaurtinib_02443_R3,Plate:MR009
# [8] = compound concentrations:100 nM and 1000 nM (sheet 'Lestaurtinib' of Supplementary Table 1),run:Lestaurtinib_02724_R1,Plate:MR021
# [9] = compound concentrations:100 nM and 1000 nM (sheet 'Lestaurtinib' of Supplementary Table 1),run:Lestaurtinib_03172_R1,Plate:MR031
# [10] = compound concentrations:100 nM and 1000 nM (sheet 'Lestaurtinib' of Supplementary Table 1),run:Lestaurtinib_02487_R1,Plate:MR012
# [11] = compound concentrations:100 nM and 1000 nM (sheet 'Lestaurtinib' of Supplementary Table 1),run:Lestaurtinib_02748_R1,Plate:MR024
substance,measurement,setting,value
Lestaurtinib,potency estimated from few doses,"ERCC2; compound concentrations:100 nM and 1000 nM (sheet 'Lestaurtinib' of Supplementary Table 1),run:Lestaurtinib_02496_R3,Plate:MR013",1590 nM
same,potency estimated from few doses,"ERCC2; compound concentrations:100 nM and 1000 nM (sheet 'Lestaurtinib' of Supplementary Table 1),run:Lestaurtinib_02572_R2,Plate:MR015",261 nM
same,potency estimated from few doses,"MAP2K5; compound concentrations:100 nM and 1000 nM (sheet 'Lestaurtinib' of Supplementary Table 1),run:Lestaurtinib_02364_R1,Plate:MR002",2240 nM
same,potency estimated from few doses,MAP2K5; [1],1340 nM
same,potency estimated from few doses,MAP2K5; [2],2420 nM
same,potency estimated from few doses,"MAP2K5; compound concentrations:100 nM and 1000 nM (sheet 'Lestaurtinib' of Supplementary Table 1),run:Lestaurtinib_02437_R1,Plate:MR007",2430 nM
same,potency estimated from few doses,MAP2K5; [3],2440 nM
same,potency estimated from few doses,"MAP2K5; compound concentrations:100 nM and 1000 nM (sheet 'Lestaurtinib' of Supplementary Table 1),run:Lestaurtinib_02482_R3,Plate:MR011",2350 nM
same,potency estimated from few doses,MAP2K5; [4],1960 nM
same,potency estimated from few doses,MAP2K5; [5],1790 nM
same,potency estimated from few doses,"MAP2K5; compound concentrations:100 nM and 1000 nM (sheet 'Lestaurtinib' of Supplementary Table 1),run:Lestaurtinib_02748_R3,Plate:MR024",1820 nM
same,potency estimated from few doses,"MAP2K5; compound concentrations:100 nM and 1000 nM (sheet 'Lestaurtinib' of Supplementary Table 1),run:Lestaurtinib_02766_R1,Plate:MR027",2210 nM
same,potency estimated from few doses,MAP4K4; [2],2240 nM
same,potency estimated from few doses,MAP4K4; [6],1430 nM
same,potency estimated from few doses,"MAP4K4; compound concentrations:100 nM and 1000 nM (sheet 'Lestaurtinib' of Supplementary Table 1),run:Lestaurtinib_02443_R2,Plate:MR009",1700 nM
same,potency estimated from few doses,MAP4K4; [3],1820 nM
same,potency estimated from few doses,"MAP4K4; compound concentrations:100 nM and 1000 nM (sheet 'Lestaurtinib' of Supplementary Table 1),run:Lestaurtinib_02482_R2,Plate:MR011",1420 nM
same,potency estimated from few doses,MAPK9; [7],1300 nM
same,potency estimated from few doses,MAPK9; [4],1990 nM
same,potency estimated from few doses,"MAPK9; compound concentrations:100 nM and 1000 nM (sheet 'Lestaurtinib' of Supplementary Table 1),run:Lestaurtinib_02572_R1,Plate:MR015",1720 nM
same,potency estimated from few doses,"MAPK9; compound concentrations:100 nM and 1000 nM (sheet 'Lestaurtinib' of Supplementary Table 1),run:Lestaurtinib_02584_R3,Plate:MR017",2260 nM
same,potency estimated from few doses,"MAPK9; compound concentrations:100 nM and 1000 nM (sheet 'Lestaurtinib' of Supplementary Table 1),run:Lestaurtinib_02624_R1,Plate:MR020",1410 nM
same,potency estimated from few doses,MAPK9; [8],2240 nM
same,potency estimated from few doses,"MAPK9; compound concentrations:100 nM and 1000 nM (sheet 'Lestaurtinib' of Supplementary Table 1),run:Lestaurtinib_02752_R3,Plate:MR025",2180 nM
same,potency estimated from few doses,"MAPK9; compound concentrations:100 nM and 1000 nM (sheet 'Lestaurtinib' of Supplementary Table 1),run:Lestaurtinib_02896_R1,Plate:MR030",2120 nM
same,potency estimated from few doses,MAPK9; [9],1900 nM
same,potency estimated from few doses,"MAPK9; compound concentrations:100 nM and 1000 nM (sheet 'Lestaurtinib' of Supplementary Table 1),run:Lestaurtinib_03260_R1,Plate:MR033",1690 nM
same,potency estimated from few doses,"PRKAG2; compound concentrations:100 nM and 1000 nM (sheet 'Lestaurtinib' of Supplementary Table 1),run:Lestaurtinib_02367_R2,Plate:MR003",1350 nM
same,potency estimated from few doses,"PRKAG2; compound concentrations:100 nM and 1000 nM (sheet 'Lestaurtinib' of Supplementary Table 1),run:Lestaurtinib_02367_R3,Plate:MR003",1360 nM
same,potency estimated from few doses,"PRKAG2; compound concentrations:100 nM and 1000 nM (sheet 'Lestaurtinib' of Supplementary Table 1),run:Lestaurtinib_02407_R1,Plate:MR005",888 nM
same,potency estimated from few doses,"PRKAG2; compound concentrations:100 nM and 1000 nM (sheet 'Lestaurtinib' of Supplementary Table 1),run:Lestaurtinib_02407_R3,Plate:MR005",1340 nM
same,potency estimated from few doses,"PRKAG2; compound concentrations:100 nM and 1000 nM (sheet 'Lestaurtinib' of Supplementary Table 1),run:Lestaurtinib_02422_R1,Plate:MR006",629 nM
same,potency estimated from few doses,PRKAG2; [6],1210 nM
same,potency estimated from few doses,"PRKAG2; compound concentrations:100 nM and 1000 nM (sheet 'Lestaurtinib' of Supplementary Table 1),run:Lestaurtinib_02473_R3,Plate:MR010",1240 nM
same,potency estimated from few doses,PRKAG2; [10],352 nM
same,potency estimated from few doses,"PRKAG2; compound concentrations:100 nM and 1000 nM (sheet 'Lestaurtinib' of Supplementary Table 1),run:Lestaurtinib_02566_R3,Plate:MR014",888 nM
same,potency estimated from few doses,PRKAG2; [11],1240 nM
same,potency estimated from few doses,PRKAG2; [9],1370 nM
same,potency estimated from few doses,PRKCA; [1],2070 nM
same,potency estimated from few doses,"PRKCA; compound concentrations:100 nM and 1000 nM (sheet 'Lestaurtinib' of Supplementary Table 1),run:Lestaurtinib_02381_R3,Plate:MR004",2400 nM
same,potency estimated from few doses,"PRKCA; compound concentrations:100 nM and 1000 nM (sheet 'Lestaurtinib' of Supplementary Table 1),run:Lestaurtinib_02443_R1,Plate:MR009",1990 nM
same,potency estimated from few doses,PRKCA; [7],2450 nM
same,potency estimated from few doses,PRKCA; [10],1720 nM
same,potency estimated from few doses,PRKCA; [5],1760 nM
same,potency estimated from few doses,PRKCA; [11],2320 nM
same,potency estimated from few doses,PRKX; [2],1490 nM
same,potency estimated from few doses,"PRKX; compound concentrations:100 nM and 1000 nM (sheet 'Lestaurtinib' of Supplementary Table 1),run:Lestaurtinib_02487_R2,Plate:MR012",2110 nM
same,potency estimated from few doses,"PRKX; compound concentrations:100 nM and 1000 nM (sheet 'Lestaurtinib' of Supplementary Table 1),run:Lestaurtinib_02487_R3,Plate:MR012",1350 nM
same,potency estimated from few doses,"PRKX; compound concentrations:100 nM and 1000 nM (sheet 'Lestaurtinib' of Supplementary Table 1),run:Lestaurtinib_02768_R1,Plate:MR028",2230 nM
same,potency estimated from few doses,"PRKX; compound concentrations:100 nM and 1000 nM (sheet 'Lestaurtinib' of Supplementary Table 1),run:Lestaurtinib_02802_R3,Plate:MR029",1970 nM
same,potency estimated from few doses,"RPS6KA3; compound concentrations:100 nM and 1000 nM (sheet 'Lestaurtinib' of Supplementary Table 1),run:Lestaurtinib_02339_R3,Plate:MR001",1510 nM
same,potency estimated from few doses,"RPS6KA3; compound concentrations:100 nM and 1000 nM (sheet 'Lestaurtinib' of Supplementary Table 1),run:Lestaurtinib_02438_R1,Plate:MR008",1840 nM
same,potency estimated from few doses,RPS6KA3; [7],1650 nM
same,potency estimated from few doses,RPS6KA3; [10],1150 nM
same,potency estimated from few doses,"RPS6KA3; compound concentrations:100 nM and 1000 nM (sheet 'Lestaurtinib' of Supplementary Table 1),run:Lestaurtinib_02577_R1,Plate:MR016",1760 nM
same,potency estimated from few doses,RPS6KA3; [8],1530 nM
